Where “and” joins values, the source holds several entries; their conditions need not be identical. Equal entries are not always repeated. Results filed as inconclusive are left out. Calls of active or inactive are those of the source. Rule for the calls, unless noted: active = hit-call score of the fitted dose curve at least 0.9, where 1 is the maximum; inactive = score below 0.9.
What was measured:
[1] = read-out: solute carrier (SLC22A1), SLC22A1 (gene 6580); assay: LTEA_HepaRG_SLC22A1: Life Technologies and Expression Analysis (LTEA) Assay for solute carrier (SLC22A1) using HepaRG (AID 2283524); settings: mRNA level, 48 h; actives raise or lower the signal;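 for AC50: differentiated human HepaRG liver cells in serum-free induction medium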
How it was run: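 qRT-PCR readout (TaqMan, Fluidigm arrays) of SLC22A1 transcript, normalized to three housekeeping genes; bidirectional curve fit relative to 0.5% DMSO vehicle. Differentiated human HepaRG cells, 48 h chemical exposure, top concentration 100 uM, half-log steps, eight points.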

[2] = read-out: Pyruvate Dehydrogenase Kinase 4 (PDK4), PDK4 (gene 5166); assay: LTEA_HepaRG_PDK4: Life Technologies and Expression Analysis (LTEA) Assay for Pyruvate Dehydrogenase Kinase 4 (PDK4) using HepaRG (AID 2283525); settings: mRNA level, 48 h; actives raise or lower the signal
How it was run: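 HepaRG (human liver line), 48 h chemical exposure, 8-pt half-log CRC top 100 uM, 0.5% DMSO vehicle, duplicates. Readout: TaqMan qRT-PCR of PDK4 mRNA, housekeeping-normalized; gain/loss fit relative to DMSO baseline.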

[3] = read-out: NAD(P)H dehydrogenase [quinone] 1 (NQO1), NQO1 (gene 1728); assay: LTEA_HepaRG_NQO1: Life Technologies and Expression Analysis (LTEA) Assay for NAD(P)H dehydrogenase [quinone] 1 (NQO1) using HepaRG (AID 2283526); settings: mRNA level, 48 h; actives raise or lower the signal
How it was run: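 Transcript induction or suppression is quantified by qRT-PCR in human HepaRG liver cells dosed for 48 hours. Eight half-log concentrations topping at 100 uM are used, with 0.5% DMSO as vehicle and baseline.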

[4] = read-out: Nuclear factor erythroid 2-related factor 2 (Homo sapiens) (UniProt Q16236); assay: LTEA_HepaRG_NFE2L2: Life Technologies and Expression Analysis (LTEA) Assay for Nuclear factor erythroid 2-related factor 2 (NFE2L2) Transcription Factor using HepaRG (AID 2283527); settings: mRNA level, 48 h; actives raise or lower the signal
How it was run: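 HepaRG, 48 h dosing, 8-pt half-log series from 100 uM in 0.5% DMSO, duplicates. Read-out: NFE2L2 mRNA by qRT-PCR (ACTB/GAPDH/POLR2A normalization). Bidirectional curve fit vs DMSO baseline.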

[5] = read-out: Signal transducer and activator of transcription 3 (Homo sapiens) (UniProt P40763); assay: LTEA_HepaRG_STAT3: Life Technologies and Expression Analysis (LTEA) Assay for Signal transducer and activator of transcription (STAT3) using HepaRG (AID 2283529); settings: mRNA level, 48 h; actives raise or lower the signal
How it was run: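 HepaRG, 48 h exposure, 8-pt half-log series (top 100 uM), 0.5% DMSO vehicle, duplicates. Readout: STAT3 transcript by Fluidigm qRT-PCR, housekeeping-normalized; bidirectional fit vs DMSO baseline.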

[6] = read-out: sulfotransferase 2A1 (SULT2A1), SULT2A1 (gene 6822); assay: LTEA_HepaRG_SULT2A1: Life Technologies and Expression Analysis (LTEA) Assay for sulfotransferase 2A1 (SULT2A1) using HepaRG (AID 2283531); settings: mRNA level, 48 h; actives raise or lower the signal
How it was run: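 Transcript levels of SULT2A1, quantified by qRT-PCR and normalized to three housekeeping genes, serve as the readout. Human HepaRG cultures receive test chemicals for 48 h at up to 100 uM in half-log steps, with 0.5% DMSO vehicle.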

[7] = read-out: Transforming Growth Factor (TGFA), TGFA (gene 7039); assay: LTEA_HepaRG_TGFA: Life Technologies and Expression Analysis (LTEA) Assay for Transforming Growth Factor (TGFA) using HepaRG (AID 2283532); settings: mRNA level, 48 h; actives raise or lower the signal
How it was run: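 qRT-PCR read-out of TGFA transcript, normalized to three housekeeping genes, fitted bidirectionally against 0.5% DMSO baseline. Human HepaRG cultures received chemicals for 48 h at eight half-log concentrations, top 100 uM.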

[8] = read-out: Transforming Growth Factor (TGFB1), TGFB1 (gene 7040); assay: LTEA_HepaRG_TGFB1: Life Technologies and Expression Analysis (LTEA) Assay for Transforming Growth Factor (TGFB1) Transporter using HepaRG (AID 2283533); settings: mRNA level, 48 h; actives raise or lower the signal
How it was run: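 HepaRG, 48 h post-plating, switched to serum-free induction medium; chemicals 100 uM top, half-log, 8 pts, 0.5% DMSO, dup; 48 h exposure; RNA → Fluidigm TaqMan qRT-PCR; norm ACTB/GAPDH/POLR2A; bidirectional fit vs DMSO.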

TIMP1, TIMP1 (gene 7076) = assay: LTEA_HepaRG_TIMP1: Life Technologies and Expression Analysis (LTEA) Assay for TIMP1 using HepaRG (AID 2283534); settings: mRNA level, 48 h; actives raise or lower the signal
How it was run: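 Readout is TIMP1 mRNA level measured by qRT-PCR and normalized to three housekeeping genes. Human HepaRG cells were treated for 48 h in duplicate at eight concentrations up to 100 uM (0.5% DMSO); gain or loss fitted against DMSO.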

[9] = read-out: Tumor necrosis factor receptor 1 (TNFRSF1A), TNFRSF1A (gene 7132); assay: LTEA_HepaRG_TNFRSF1A: Life Technologies and Expression Analysis (LTEA) Assay for Tumor necrosis factor receptor 1 (TNFRSF1A) using HepaRG (AID 2283535); settings: mRNA level, 48 h; actives raise or lower the signal
How it was run: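 Read-out is TNFRSF1A transcript level by TaqMan qRT-PCR, normalized to three housekeeping genes, scored as gain or loss of signal versus 0.5% DMSO. Human HepaRG cells received test chemicals for 48 h at up to 100 uM (half-log series).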

[10] = read-out: Cellular tumor antigen p53 (Homo sapiens) (UniProt P04637); assay: LTEA_HepaRG_TP53: Life Technologies and Expression Analysis (LTEA) Assay for Tumor Protein P53 (TP53) using HepaRG (AID 2283537); settings: mRNA level, 48 h; actives raise or lower the signal
How it was run: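 TP53 transcript measured by qRT-PCR, normalized to three housekeeping genes, after 48 h treatment of human HepaRG cultures with chemicals from 100 uM downward in half-log steps (0.5% DMSO vehicle, serum-free induction medium). Up- or down-regulation fitted against DMSO.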

[11] = read-out: UDP glucuronosyltransferase (UGT1A1), UGT1A1 (gene 54658); assay: LTEA_HepaRG_UGT1A1: Life Technologies and Expression Analysis (LTEA) Assay for UDP glucuronosyltransferase (UGT1A1) using HepaRG (AID 2283538); settings: mRNA level, 48 h; actives raise or lower the signal
How it was run: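 Cells are plated, cultured 48 h, switched to serum-free induction medium, then dosed 48 h at eight concentrations (max 100 uM, 0.5% DMSO). RNA is isolated and UGT1A1 expression measured by qRT-PCR; changes versus DMSO are fitted in both directions.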

[12] = read-out: UDP glucuronosyltransferase (UGT1A6), UGT1A6 (gene 54578); assay: LTEA_HepaRG_UGT1A6: Life Technologies and Expression Analysis (LTEA) Assay for UDP glucuronosyltransferase (UGT1A6) using HepaRG (AID 2283539); settings: mRNA level, 48 h; actives raise or lower the signal
How it was run: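 HepaRG, 48 h post-plating switch to serum-free induction medium; chemical 48 h, 100 uM top, half-log x8, duplicate, 0.5% DMSO. Phenobarbital 1mM induction control. UGT1A6 mRNA by TaqMan qRT-PCR; gain/loss fit vs DMSO.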

[13] = read-out: X-box binding protein 1 (XBP1), XBP1 (gene 7494); assay: LTEA_HepaRG_XBP1: Life Technologies and Expression Analysis (LTEA) Assay for X-box binding protein 1 (XBP1) using HepaRG (AID 2283540); settings: mRNA level, 48 h; actives raise or lower the signal
How it was run: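 Transcript levels of XBP1, measured by qRT-PCR and normalised to three housekeeping genes, were fitted bidirectionally relative to 0.5% DMSO controls. Human HepaRG cells received eight-point half-log dilutions from 100 uM for 48 h.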

[14] = LTEA_HepaRG_LDH_cytotoxicity: Cytotoxicity Assessment in the Life Technologies and Expression Analysis (LTEA) Assay (AID 2283563; active = hit-call score of the fitted dose curve at least 0.9, where 1 is the maximum;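 for AC50: LDH activity released into spent culture medium as a marker of cell death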)
How it was run: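 Cells were thawed and plated for 48 h. Medium was then replaced with serum-free induction medium. Chemicals (8 half-log points, maximum 100 uM, 0.5% DMSO) were added in duplicate for 48 h, after which spent medium was assayed for LDH.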

[15] = ATG_XTT_Cytotoxicity: Cytotoxicity Assessment in the Attagene TRANS-FACTORIAL HepG2 Assay (AID 2283584; active = hit-call score of the fitted dose curve at least 0.9, where 1 is the maximum;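 for AC50: cells exposed to compound for 24 h before reading; active means loss of viability signal versus DMSO baseline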)
How it was run: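 Cells: human HepG2, transiently transfected with MRTU reporter constructs. Exposure 24 h. Readout: XTT, cell number. Baseline/neg ctrl DMSO; loss-of-signal scored.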

[16] = TOX21_p53_BLA_p2_viability: Viability Assessment in the Tox21 HCT-116 p53 Agonism Beta-lactamase Assay, Phase 2 (AID 2283591; active = hit-call score of the fitted dose curve at least 0.9, where 1 is the maximum;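 note: compound exposure lasted 16 h at 37 °C; actives lower the ATP signal meaning cytotoxicity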)
How it was run: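 HCT116 p53-bla cells, 4000/well, dosed after 5 h plating (217-fold dilution of DMSO stocks) and incubated 16 h at 37C. Viability taken as cellular ATP by CellTiter-Glo luminescence after 30 min RT; signal loss marks cytotoxicity.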

[17] = read-out: Thyroid Hormone Responsive (THRSP), THRSP (gene 7069); assay: LTEA_HepaRG_THRSP: Life Technologies and Expression Analysis (LTEA) Assay for Thyroid Hormone Responsive (THRSP) using HepaRG (AID 2283536); settings: mRNA level, 48 h; actives raise or lower the signal
How it was run: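 qRT-PCR read-out (Fluidigm TaqMan), housekeeping-normalized (ACTB/GAPDH/POLR2A). HepaRG, 48 h chemical exposure, 8-pt half-log series from 100 uM in 0.5% DMSO, duplicates. Bidirectional curve fit vs 0.5% DMSO baseline.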

[18] = read-out: succinate dehydrogenase complex iron sulfur subunit B (SDHB), SDHB (gene 6390); assay: LTEA_HepaRG_SDHB: Life Technologies and Expression Analysis (LTEA) Assay for succinate dehydrogenase complex iron sulfur subunit B (SDHB) using HepaRG (AID 2283528); settings: mRNA level, 48 h; actives raise or lower the signal
How it was run: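 SDHB transcript level read by TaqMan qRT-PCR, housekeeping-normalised (ACTB, GAPDH, POLR2A), after 48 h chemical treatment of plated HepaRG cells; eight concentrations top 100 uM, half-log steps, 0.5% DMSO, duplicates; fitted both directions against DMSO.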

[19] = read-out: solute carrier (SLCO1B1), SLCO1B1 (gene 10599); assay: LTEA_HepaRG_SLCO1B1: Life Technologies and Expression Analysis (LTEA) Assay for solute carrier (SLCO1B1) using HepaRG (AID 2283530); settings: mRNA level, 48 h; actives raise or lower the signal
How it was run: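 HepaRG, serum-free induction medium, 48 h dosing, 8-pt half-log from 100 uM, 0.5% DMSO vehicle, duplicates. Readout: SLCO1B1 mRNA, qRT-PCR, ACTB/GAPDH/POLR2A normalization; up or down fit vs DMSO.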

Measured: AC50

Sequence of Cellular tumor antigen p53 (Homo sapiens) (P04637 whole entry, looked up): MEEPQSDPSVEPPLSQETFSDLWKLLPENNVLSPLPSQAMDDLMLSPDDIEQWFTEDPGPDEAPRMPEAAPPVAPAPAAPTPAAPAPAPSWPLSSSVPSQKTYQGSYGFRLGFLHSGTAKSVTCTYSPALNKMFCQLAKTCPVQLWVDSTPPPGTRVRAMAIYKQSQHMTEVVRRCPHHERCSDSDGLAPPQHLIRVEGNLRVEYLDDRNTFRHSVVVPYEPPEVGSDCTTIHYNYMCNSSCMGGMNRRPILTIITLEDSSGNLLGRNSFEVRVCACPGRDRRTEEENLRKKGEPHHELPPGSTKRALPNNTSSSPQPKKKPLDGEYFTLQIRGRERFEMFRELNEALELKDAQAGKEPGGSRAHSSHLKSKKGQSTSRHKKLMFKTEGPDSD
Sequence of Nuclear factor erythroid 2-related factor 2 (Homo sapiens) (Q16236 whole entry, looked up): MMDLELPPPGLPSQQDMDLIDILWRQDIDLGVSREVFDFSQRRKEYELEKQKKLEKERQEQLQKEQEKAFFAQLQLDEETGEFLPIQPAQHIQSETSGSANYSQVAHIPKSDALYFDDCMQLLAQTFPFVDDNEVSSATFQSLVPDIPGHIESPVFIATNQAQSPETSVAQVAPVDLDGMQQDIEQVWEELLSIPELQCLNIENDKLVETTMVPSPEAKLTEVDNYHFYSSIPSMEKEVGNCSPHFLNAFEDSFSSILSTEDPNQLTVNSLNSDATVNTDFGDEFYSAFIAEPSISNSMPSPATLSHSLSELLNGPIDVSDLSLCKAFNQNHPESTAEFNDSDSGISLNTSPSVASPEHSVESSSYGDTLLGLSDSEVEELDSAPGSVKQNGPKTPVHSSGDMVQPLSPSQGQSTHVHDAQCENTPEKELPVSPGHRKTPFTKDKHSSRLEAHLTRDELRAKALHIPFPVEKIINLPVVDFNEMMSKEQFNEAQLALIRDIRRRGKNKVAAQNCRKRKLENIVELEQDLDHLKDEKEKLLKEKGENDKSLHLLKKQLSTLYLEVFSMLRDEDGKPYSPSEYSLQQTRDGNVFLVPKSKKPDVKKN
Sequence of Signal transducer and activator of transcription 3 (Homo sapiens) (P40763 whole entry, looked up): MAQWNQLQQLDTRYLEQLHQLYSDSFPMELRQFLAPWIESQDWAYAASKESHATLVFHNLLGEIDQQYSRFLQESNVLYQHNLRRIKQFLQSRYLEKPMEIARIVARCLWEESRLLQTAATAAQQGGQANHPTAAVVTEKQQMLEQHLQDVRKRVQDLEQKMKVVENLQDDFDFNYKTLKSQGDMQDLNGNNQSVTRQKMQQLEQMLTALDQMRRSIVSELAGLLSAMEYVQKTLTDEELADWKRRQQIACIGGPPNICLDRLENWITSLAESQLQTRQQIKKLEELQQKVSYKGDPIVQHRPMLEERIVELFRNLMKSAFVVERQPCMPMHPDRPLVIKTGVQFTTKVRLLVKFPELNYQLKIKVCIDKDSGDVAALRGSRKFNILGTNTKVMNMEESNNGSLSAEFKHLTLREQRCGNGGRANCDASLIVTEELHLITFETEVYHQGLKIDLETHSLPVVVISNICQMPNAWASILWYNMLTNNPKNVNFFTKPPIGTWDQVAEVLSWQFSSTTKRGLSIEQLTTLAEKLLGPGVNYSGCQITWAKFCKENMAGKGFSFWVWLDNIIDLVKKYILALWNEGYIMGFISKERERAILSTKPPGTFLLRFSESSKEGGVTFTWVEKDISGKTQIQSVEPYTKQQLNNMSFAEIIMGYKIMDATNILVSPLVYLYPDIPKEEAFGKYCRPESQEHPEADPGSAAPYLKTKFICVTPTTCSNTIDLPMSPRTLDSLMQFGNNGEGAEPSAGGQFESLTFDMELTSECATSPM

S=c1[nH]c2ccccc2s1
not listed: [17] | [18] | [19]
inactive: all other assays above

NC1CCCCC1
not listed: [10] | [16] | [18] | [19]
inactive: all other assays above

O=Cc1ccccc1C=O
not listed: [10] | [16] | [17] | [18] | [19]
inactive: all other assays above

Cc1c(C)c2c(c(C)c1O)CCC(C)(COc1ccc(CC3SC(=O)NC3=O)cc1)O2 (configuration not stated)
active: [19] 24.7 µM | [6] 93.4 µM | [8] 12 µM | TIMP1, TIMP1 (gene 7076) 50 µM | [17] 27.1 µM | [14] 76.3 µM | [16] 74.4 µM and 37.1 µM
not listed: [1] | [15]
inactive: all other assays above

O=C1c2c(O)cccc2Cc2cccc(O)c21
not listed: [1] | [8] | [14] | [18]
inactive: all other assays above

CCN(CC)CCOc1ccc(C(=C(Cl)c2ccccc2)c2ccccc2)cc1
inactive: [3] | TIMP1, TIMP1 (gene 7076) | [9] | [13]
active: [1] 17.1 µM | [2] 42 µM | [4] 77.7 µM | [5] 78.6 µM | [6] 79.3 µM | [7] 42 µM | [8] 42 µM | [11] 80.1 µM | [12] 56.6 µM | [14] 62.5 µM | [15] 28 µM [middle of 5 runs]

Nc1nc(=S)c2[nH]cnc2[nH]1
active: [4] 26.6 µM | [6] 11.4 µM | [12] 5.91 µM | [13] 15.7 µM | [14] 32.9 µM
not listed: [1] | [10] | [16] | [17] | [19]
inactive: all other assays above
